From the supplement of paper PMC10849652
Of roughly 8,800 targets only a part is listed; those with a hit were picked by preference. About 0.5% of all pairs of compound and target were hits. A number with no mark means an inactive call.

Key:
Test in all cases: log2 fold change, soluble protein after heating vs DMSO (PISA); higher = thermal stabilisation; K562 lysate, 10 uM; active = over 0.2 and 3.5 SD of the protein, either way, in both replicates (recomputed)
erlotinib = compound: C#Cc1cccc(Nc2ncnc3cc(OCCOC)c(OCCOC)cc23)c1 [erlotinib]
How it was run: (§1)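 Values give the log-two fold change in thermal stability against solvent controls, from duplicates. Crude K562 extract at 1 mg/mL protein, made by dounce homogenisation in PBS pH 7.4 with 1 mM MgCl2, was treated with 10 μM compound for 30 min. After 3 min heating across 48°C-58°C, aliquots were pooled, adjusted to 0.5% NP-40 at 4°C and centrifuged at 21,000xg for 90 min. The supernatant was measured by TMTpro 16plex LC-MS/MS with channel sums equalised.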

[1] = compound: C/C(=N\NC(=O)C1=CC(=CC=C1)S(=O)(=O)N2CCOCC2)/C3=C(C=CC(=C3)Cl)O
How it was run: as §1

[2] = compound: C1=CC(=CC=C1C2=NC3=C(N2)C=C(C=C3)C(=O)N)OC4=CC=C(C=C4)Cl
How it was run: as §1

[3] = compound: C1=CC2=C(C=CC(=C2)/C=C\3/C(=O)NC(=NCC4=CC=CS4)S3)N=C1
How it was run: as §1

[4] = compound: C1=CC2=NC=CN=C2C=C1/C=C/3\C(=O)NC(=O)S3
How it was run: as §1

[5] = compound: C1=CC=C(C=C1)C2=NC(=C(N2)C3=CC=NC=C3)C4=CC(=C(C=C4)Cl)O
How it was run: as §1

[6] = compound: C1=CC=C2C(=C1)C3=NNC4=CC=CC(=C43)C2=O
How it was run: as §1

[7] = compound: C1CCN(C1)C(=O)NC2=CC=CC(=C2)NC3=NC=C(C(=N3)NCCC4=CN=CN4)Br
How it was run: as §1

[8] = compound: C1CN(CCC1(CC2=CC=C(C=C2)Cl)N)C3=NC=NC4=C3C=CN4
How it was run: as §1

IRAK-1-4 Inhibitor I = compound: C1COCCN1CCN2C3=CC=CC=C3N=C2NC(=O)C4=CC(=CC=C4)[N+](=O)[O-] [IRAK-1-4 Inhibitor I]
How it was run: as §1

ibrutinib = compound: C=CC(=O)N1CCC[C@@H](n2nc(-c3ccc(Oc4ccccc4)cc3)c3c(N)ncnc32)C1 [ibrutinib]
How it was run: as §1

[9] = compound: CC(=O)c1cnc2ccc(-c3cc(Cl)c(O)c(Cl)c3)nc2c1N[C@H]1CC[C@H](CN(C)C)CC1
How it was run: as §1

ralimetinib = compound: CC(C)(C)Cn1c(N)nc2ccc(-c3[nH]c(C(C)(C)C)nc3-c3ccc(F)cc3)nc21 [ralimetinib]
How it was run: as §1

[10] = compound: CC(C)(O)CC(=O)NCCn1ccc2ncnc(Nc3ccc(Oc4cccc(C(F)(F)F)c4)c(Cl)c3)c21
How it was run: as §1

[11] = compound: CC(C)C1=C2N=C(C=C(N2N=C1)NCC3=CC=CC=C3)NCCCCCCN
How it was run: as §1

[12] = compound: CC1=C(C(CC(=O)N1)C2=CC=C(C=C2)C(F)(F)F)C(=O)NC3=C(C=C4C(=C3)C=NN4)F
How it was run: as §1

[13] = compound: CC1=C(C2=C(C=C1)C(=O)C3=CC=CC=C3N2CCCN)C
How it was run: as §1

[14] = compound: CC1=C(C=C(C=C1)NC(=O)C2=CC(=CC=C2)C(C)(C)C#N)NC3=CC4=C(C=C3)N=CN(C4=O)C
How it was run: as §1

[15] = compound: CC1=C(C=C(C=C1)NC(=O)C2=CC(=CC=C2)N(C)C)NC(=O)C3=CC=C(C=C3)O
How it was run: as §1

[16] = compound: CC1=CC=C(C=C1)SC2=C3C=C(SC3=CN=C2)C(=O)N
How it was run: as §1

Chain of UniProt O60508 (O60508 whole entry, looked up): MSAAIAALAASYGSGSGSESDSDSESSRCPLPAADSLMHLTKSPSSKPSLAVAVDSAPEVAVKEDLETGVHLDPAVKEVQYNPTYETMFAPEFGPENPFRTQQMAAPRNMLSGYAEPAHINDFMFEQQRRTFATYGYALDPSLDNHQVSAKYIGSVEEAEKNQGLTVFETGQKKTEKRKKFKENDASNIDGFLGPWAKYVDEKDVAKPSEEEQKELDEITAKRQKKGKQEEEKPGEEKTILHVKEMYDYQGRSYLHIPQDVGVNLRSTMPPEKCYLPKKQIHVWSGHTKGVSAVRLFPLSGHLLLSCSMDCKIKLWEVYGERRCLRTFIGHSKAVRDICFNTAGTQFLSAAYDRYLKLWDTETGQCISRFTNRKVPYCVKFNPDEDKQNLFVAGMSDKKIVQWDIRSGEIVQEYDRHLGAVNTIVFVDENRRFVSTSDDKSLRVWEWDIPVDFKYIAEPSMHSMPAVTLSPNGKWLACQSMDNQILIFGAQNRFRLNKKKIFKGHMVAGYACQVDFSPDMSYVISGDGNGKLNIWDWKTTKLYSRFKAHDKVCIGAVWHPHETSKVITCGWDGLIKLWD
Chain of UniProt Q96JB5 (Q96JB5 whole entry, looked up): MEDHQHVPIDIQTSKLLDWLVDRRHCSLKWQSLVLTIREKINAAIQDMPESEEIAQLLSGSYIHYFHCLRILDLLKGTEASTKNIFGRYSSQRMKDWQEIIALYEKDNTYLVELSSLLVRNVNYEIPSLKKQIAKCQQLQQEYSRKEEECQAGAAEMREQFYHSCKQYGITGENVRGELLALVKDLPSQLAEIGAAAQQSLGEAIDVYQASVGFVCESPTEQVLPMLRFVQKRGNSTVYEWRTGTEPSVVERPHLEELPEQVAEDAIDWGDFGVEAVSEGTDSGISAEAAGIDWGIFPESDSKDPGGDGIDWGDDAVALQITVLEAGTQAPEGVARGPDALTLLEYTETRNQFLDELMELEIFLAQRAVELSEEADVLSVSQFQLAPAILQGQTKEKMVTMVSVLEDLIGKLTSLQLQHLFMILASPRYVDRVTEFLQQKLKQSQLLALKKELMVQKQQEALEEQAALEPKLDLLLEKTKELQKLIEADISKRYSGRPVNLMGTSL
Chain of UniProt Q9H3K6 (Q9H3K6 whole entry, looked up): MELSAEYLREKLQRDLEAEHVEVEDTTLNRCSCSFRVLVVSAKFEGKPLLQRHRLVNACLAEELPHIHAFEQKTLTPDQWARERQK
Chain of UniProt P49069 (P49069 whole entry, looked up): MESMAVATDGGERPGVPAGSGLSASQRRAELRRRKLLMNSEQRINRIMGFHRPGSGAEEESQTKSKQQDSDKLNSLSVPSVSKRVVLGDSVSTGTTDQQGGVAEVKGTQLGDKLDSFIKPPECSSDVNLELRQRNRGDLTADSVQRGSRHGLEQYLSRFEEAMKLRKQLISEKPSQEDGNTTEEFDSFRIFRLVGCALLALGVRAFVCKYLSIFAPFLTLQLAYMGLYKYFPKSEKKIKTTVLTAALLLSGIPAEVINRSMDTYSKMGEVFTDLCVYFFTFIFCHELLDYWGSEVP
Chain of UniProt Q9NXV6 (Q9NXV6 whole entry, looked up): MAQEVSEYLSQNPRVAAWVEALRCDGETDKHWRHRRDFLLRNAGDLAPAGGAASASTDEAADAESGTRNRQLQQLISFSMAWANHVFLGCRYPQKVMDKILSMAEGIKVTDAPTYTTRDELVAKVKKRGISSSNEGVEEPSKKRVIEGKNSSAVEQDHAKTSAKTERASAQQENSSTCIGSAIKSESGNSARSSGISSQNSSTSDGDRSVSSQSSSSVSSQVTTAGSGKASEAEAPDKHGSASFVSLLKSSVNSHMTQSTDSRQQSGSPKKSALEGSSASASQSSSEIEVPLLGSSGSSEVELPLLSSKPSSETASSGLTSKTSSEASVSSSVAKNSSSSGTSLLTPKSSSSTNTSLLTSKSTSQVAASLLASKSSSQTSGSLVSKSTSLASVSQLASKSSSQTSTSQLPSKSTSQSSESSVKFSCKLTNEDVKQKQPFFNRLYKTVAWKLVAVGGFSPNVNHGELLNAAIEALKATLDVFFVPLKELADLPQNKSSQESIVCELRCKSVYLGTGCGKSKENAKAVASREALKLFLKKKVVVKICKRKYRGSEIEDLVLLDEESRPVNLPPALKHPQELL
Chain of UniProt Q8NBU5 (Q8NBU5 whole entry, looked up): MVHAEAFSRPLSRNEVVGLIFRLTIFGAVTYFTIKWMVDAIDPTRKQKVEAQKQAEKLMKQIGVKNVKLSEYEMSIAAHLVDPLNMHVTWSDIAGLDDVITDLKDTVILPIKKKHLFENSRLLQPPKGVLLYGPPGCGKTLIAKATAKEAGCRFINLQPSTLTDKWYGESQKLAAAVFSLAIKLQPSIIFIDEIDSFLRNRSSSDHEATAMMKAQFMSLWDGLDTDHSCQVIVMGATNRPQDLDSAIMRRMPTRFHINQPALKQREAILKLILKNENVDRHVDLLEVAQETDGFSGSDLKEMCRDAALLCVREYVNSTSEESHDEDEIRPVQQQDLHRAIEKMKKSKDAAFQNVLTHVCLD
Chain of UniProt Q8N960 (Q8N960 whole entry, looked up): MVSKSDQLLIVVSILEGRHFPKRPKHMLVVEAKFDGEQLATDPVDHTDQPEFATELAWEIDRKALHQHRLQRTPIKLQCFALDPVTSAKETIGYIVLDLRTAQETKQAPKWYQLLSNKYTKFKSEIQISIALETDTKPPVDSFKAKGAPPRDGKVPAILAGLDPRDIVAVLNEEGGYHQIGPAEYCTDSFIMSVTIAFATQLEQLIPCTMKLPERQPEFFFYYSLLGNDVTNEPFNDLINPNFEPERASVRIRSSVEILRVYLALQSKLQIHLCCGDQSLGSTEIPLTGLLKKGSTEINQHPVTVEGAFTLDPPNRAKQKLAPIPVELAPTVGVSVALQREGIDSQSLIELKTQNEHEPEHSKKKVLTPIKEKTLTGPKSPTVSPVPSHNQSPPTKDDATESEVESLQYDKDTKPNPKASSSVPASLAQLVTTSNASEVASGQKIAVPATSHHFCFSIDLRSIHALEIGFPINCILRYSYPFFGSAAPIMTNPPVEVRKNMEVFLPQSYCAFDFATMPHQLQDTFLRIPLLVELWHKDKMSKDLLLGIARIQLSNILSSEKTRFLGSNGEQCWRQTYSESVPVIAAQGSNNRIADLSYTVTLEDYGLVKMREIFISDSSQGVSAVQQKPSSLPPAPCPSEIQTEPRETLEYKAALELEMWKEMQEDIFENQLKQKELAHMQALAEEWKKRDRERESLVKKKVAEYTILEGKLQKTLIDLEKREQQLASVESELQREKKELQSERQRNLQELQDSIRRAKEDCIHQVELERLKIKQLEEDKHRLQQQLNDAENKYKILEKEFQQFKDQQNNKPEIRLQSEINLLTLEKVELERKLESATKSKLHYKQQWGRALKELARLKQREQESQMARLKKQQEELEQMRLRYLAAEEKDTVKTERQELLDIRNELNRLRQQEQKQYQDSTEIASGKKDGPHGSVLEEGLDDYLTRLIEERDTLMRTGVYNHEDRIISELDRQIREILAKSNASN
Chain of UniProt Q7L2Z9 (Q7L2Z9 whole entry, looked up): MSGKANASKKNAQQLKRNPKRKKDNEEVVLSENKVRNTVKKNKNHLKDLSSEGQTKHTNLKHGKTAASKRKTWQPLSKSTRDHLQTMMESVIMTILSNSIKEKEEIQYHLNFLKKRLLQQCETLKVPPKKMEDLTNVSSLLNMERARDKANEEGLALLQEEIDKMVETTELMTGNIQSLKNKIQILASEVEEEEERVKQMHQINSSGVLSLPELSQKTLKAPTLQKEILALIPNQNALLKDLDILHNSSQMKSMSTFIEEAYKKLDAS
Chain of UniProt O95260 (O95260 whole entry, looked up): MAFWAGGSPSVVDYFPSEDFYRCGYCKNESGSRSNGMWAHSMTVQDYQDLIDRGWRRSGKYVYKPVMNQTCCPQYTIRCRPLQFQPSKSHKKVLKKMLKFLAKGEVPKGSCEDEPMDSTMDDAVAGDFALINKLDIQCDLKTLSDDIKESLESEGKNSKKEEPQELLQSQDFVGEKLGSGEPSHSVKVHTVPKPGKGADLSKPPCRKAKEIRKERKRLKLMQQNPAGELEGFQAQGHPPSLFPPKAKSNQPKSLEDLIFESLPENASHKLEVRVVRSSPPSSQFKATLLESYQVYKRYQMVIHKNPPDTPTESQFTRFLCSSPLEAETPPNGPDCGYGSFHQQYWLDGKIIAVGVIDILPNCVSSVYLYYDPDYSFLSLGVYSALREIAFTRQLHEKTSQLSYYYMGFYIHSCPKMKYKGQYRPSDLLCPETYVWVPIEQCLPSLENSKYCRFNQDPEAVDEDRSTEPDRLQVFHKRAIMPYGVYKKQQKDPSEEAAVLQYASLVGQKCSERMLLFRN
Chain of UniProt P42574 (P42574 whole entry, looked up): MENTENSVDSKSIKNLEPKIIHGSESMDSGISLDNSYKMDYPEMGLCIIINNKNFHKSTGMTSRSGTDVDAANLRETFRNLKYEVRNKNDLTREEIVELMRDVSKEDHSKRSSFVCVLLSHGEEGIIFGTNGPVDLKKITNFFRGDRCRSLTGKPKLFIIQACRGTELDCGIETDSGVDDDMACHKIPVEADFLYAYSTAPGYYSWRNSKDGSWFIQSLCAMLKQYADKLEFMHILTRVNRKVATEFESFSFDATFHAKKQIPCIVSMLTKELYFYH
Chain of UniProt P14635 (P14635 whole entry, looked up): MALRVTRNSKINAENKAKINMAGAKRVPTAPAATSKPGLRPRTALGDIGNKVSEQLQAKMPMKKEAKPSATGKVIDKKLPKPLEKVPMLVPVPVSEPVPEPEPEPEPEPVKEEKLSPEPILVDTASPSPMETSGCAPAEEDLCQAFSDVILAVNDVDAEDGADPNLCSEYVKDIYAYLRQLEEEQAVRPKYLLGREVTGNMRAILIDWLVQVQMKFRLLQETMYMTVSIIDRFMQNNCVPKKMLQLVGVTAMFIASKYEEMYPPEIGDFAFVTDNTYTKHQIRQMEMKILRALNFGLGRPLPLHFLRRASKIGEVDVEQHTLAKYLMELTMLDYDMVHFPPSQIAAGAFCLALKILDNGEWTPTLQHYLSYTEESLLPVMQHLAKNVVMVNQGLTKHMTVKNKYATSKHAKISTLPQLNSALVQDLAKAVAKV

Row | Target | log2 fold change (erlotinib) | log2 fold change [1] | log2 fold change [2] | log2 fold change [3] | log2 fold change [4] | log2 fold change [5] | log2 fold change [6] | log2 fold change [7] | log2 fold change [8] | log2 fold change (IRAK-1-4 Inhibitor I) | log2 fold change (ibrutinib) | log2 fold change [9] | log2 fold change (ralimetinib) | log2 fold change [10] | log2 fold change [11] | log2 fold change [12] | log2 fold change [13] | log2 fold change [14] | log2 fold change [15] | log2 fold change [16]
1 | CDC40 (UniProt O60508) | -0.036 | -0.004 | -0.009 | -0.037 | 0.015 | -0.072 | -0.059 | -0.023 | -0.035 | 0.117 | 0.02 | 0.034 | -0.219 (active) | 0.016 | -0.115 | 0.084 | -0.019 | 0.056 | 0.136 | -0.028
2 | CCNB1 (UniProt P14635) | -0.013 | 0.008 | 0.032 | -0.019 | 0.01 | 0.001 | -0.11 | -0.034 | 0.026 | 0.01 | -0.01 | 0.503 (active) | 0.009 | -0.045 | -0.012 | -0.005 | 0.003 | 0.044 | -0.002 | 0
3 | ATXN2 (UniProt Q99700) | 0.007 | -0.015 | 0.063 | -0.006 | -0.041 | -0.005 | -0.022 | 0.026 | 0.014 | 0.016 | -0.007 | -0.011 | -0.002 | 0 | 0.016 | 0.013 | -0.022 | -0.02 | 0.041 | -0.021
4 | BCKDK (UniProt O14874) | -0.041 | -0.168 | -0.007 | 0.062 | -0.007 | -0.053 | 0.01 | -0.041 | 0.045 | -0.097 | 0.048 | 0.049 | 0.137 | -0.017 | -0.001 | -0.048 | 0.004 | -0.088 | 0.067 | 0.059
5 | CDKN2AIP (UniProt Q9NXV6) | -0.047 | 0.067 | 0.072 | -0.01 | -0.074 | -0.006 | -0.079 | -0.038 | 0 | 0.048 | -0.003 | -0.038 | -0.013 | 0.029 | -0.04 | -0.009 | 0.03 | 0.004 | -0.019 | -0.009
6 | CAMLG (UniProt P49069) | -0.002 | 0.05 | -0.013 | 0.004 | -0.001 | 0.035 | -0.033 | 0.029 | -0.028 | -0.025 | -0.019 | -0.003 | 0.084 | -0.023 | 0.009 | -0.068 | -0.024 | -0.028 | 0.004 | -0.012
7 | CEP120 (UniProt Q8N960) | 0.044 | -0.124 | -0.03 | -0.02 | 0.004 | -0.007 | -0.142 | 0.168 | 0.215 | 0.018 | -0.02 | -0.061 | -0.076 | -0.132 | 0.001 | -0.174 | -0.224 | -0.015 | 0.001 | -0.085
8 | ATE1 isoform 2 (UniProt O95260) | -0.022 | -0.01 | 0.002 | -0.063 | 0.027 | 0.007 | 0.021 | 0.054 | 0.013 | -0.038 | 0.056 | 0.001 | -0.006 | 0.063 | -0.016 | 0.048 | -0.001 | -0.04 | -0.004 | 0.011
9 | CASP3 (UniProt P42574) | -0.002 | -0.02 | 0.044 | -0.001 | 0.034 | 0.02 | -0.042 | 0.011 | 0.039 | -0.007 | 0.028 | -0.004 | 0.009 | 0.012 | -0.048 | -0.047 | -0.026 | 0.025 | -0.02 | -0.01
10 | ATRIP (UniProt Q8WXE1) | -0.009 | 0.032 | -0.023 | 0.227 | 0.046 | 0.064 | 0.266 | -0.059 | -0.057 | 0.015 | 0.019 | 0.129 | -0.007 | -0.014 | -0.048 | 0.063 | 0.005 | -0.008 | -0.008 | -0.019
11 | ATAD1 (UniProt Q8NBU5) | 0.004 | 0.046 | -0.016 | 0.027 | -0.059 | -0.041 | 0.004 | -0.029 | 0.015 | 0.063 | 0 | 0.008 | 0.245 | -0.059 | 0.016 | -0.165 | -0.059 | -0.003 | -0.01 | 0.03
12 | CDK5RAP3 isoform 4 (UniProt Q96JB5) | 0.009 | -0.068 | -0.011 | -0.018 | 0.031 | -0.002 | -0.014 | -0.016 | 0.016 | 0.022 | -0.01 | -0.001 | -0.022 | -0.022 | -0.016 | 0.004 | 0.013 | 0.025 | 0.017 | 0.014
13 | CENPQ (UniProt Q7L2Z9) | -0.064 | -0.011 | 0.057 | 0.098 | 0.078 | 0.016 | 0.033 | -0.069 | 0.111 | -0.012 | 0.009 | 0.162 | 0.029 | -0.002 | 0.005 | 0.097 | -0.153 | -0.057 | -0.075 | 0.013
14 | BOLA2 (UniProt Q9H3K6) | 0.008 | 0.078 | -0.112 | -0.007 | 0.032 | 0.01 | 0.039 | 0.034 | 0.006 | 0.013 | -0.01 | 0.02 | -0.025 | 0.008 | -0.025 | -0.059 | 0.038 | -0.029 | -0.022 | 0.039
15 | CCNH (UniProt P51946) | 0.018 | -0.018 | 0.074 | -0.055 | -0.029 | 0 | -0.021 | -0.047 | 0.012 | -0.005 | 0.018 | -0.149 | -0.001 | -0.064 | -0.058 | -0.044 | -0.025 | -0.044 | 0.018 | -0.016
16 | CCDC186 (UniProt Q7Z3E2) | -0.018 | 0.026 | 0.01 | 0.007 | -0.03 | -0.009 | -0.027 | -0.039 | 0.007 | 0.016 | 0.024 | -0.025 | -0.001 | -0.056 | -0.086 | 0.006 | 0.021 | -0.016 | 0 | -0.023
